The list is not random: actives were taken first. Their share in the collection is about 11%.
IMPase inh: cell-permeable inhibitors of inositol monophosphatase (IMPase) | inhibition (IP1 accumulation), % at 46.1 µM | CHO-M1 cells, IP1 accumulation, HTRF TR-FRET ratio | 120,000 tested, under 10 active; active = well fitted curve in the direction sought with a large enough effect in the signal ratio, not every such curve was filed as active; inconclusive = small, poorly fitted or top-dose-only effect, or a change in a side signal; inactive = no such curve, though single readings can be large or run the other way; the % refers to the signal ratio;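 note: cells stimulated with carbachol in lithium chloride buffer; higher means more IMPase inhibition seen as more IP1 and lower FRET ratio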
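The IP-One HTRF competitive assay in carbachol-stimulated CHO-M1 cells quantifies cellular IP1. Compounds spanned up to 46 uM final, and activity is expressed as AC50 from concentration-response fits of the ratio and donor data.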
ALOX12 inhib: inhibitors of human 12-lipoxygenase (ALOX12). P18054. purified 12-hLO, xylenol orange hydroperoxide absorbance. Potency, µM (top dose mostly 57.1 µM), usual class: inhibitors. 150,000 tested, 0.12% active; note: nearly all actives have a fitted effect of over 55% in size
Target sequence (P18054 whole entry, looked up): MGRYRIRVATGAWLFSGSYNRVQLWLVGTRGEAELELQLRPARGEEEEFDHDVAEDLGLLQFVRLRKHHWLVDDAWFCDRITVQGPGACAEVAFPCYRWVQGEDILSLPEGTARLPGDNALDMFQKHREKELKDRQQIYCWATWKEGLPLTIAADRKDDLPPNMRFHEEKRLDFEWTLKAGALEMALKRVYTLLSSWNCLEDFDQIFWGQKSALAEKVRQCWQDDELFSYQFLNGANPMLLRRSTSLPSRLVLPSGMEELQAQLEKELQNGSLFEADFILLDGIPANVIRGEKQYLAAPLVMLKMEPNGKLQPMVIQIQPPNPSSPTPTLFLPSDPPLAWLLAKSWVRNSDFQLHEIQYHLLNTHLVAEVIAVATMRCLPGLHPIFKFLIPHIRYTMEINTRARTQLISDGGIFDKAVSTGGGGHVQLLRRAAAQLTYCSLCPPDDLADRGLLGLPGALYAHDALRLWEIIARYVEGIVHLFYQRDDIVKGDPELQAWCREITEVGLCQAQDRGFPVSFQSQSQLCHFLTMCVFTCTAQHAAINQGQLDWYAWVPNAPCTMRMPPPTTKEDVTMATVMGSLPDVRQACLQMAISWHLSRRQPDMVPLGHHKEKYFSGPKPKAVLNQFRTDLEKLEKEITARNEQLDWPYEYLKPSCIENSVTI
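Purified human 12hLO (150 nM final) was preincubated with compounds for 15 min at room temperature in 25 mM Hepes pH 7.0, 0.01% Triton X-100, then reacted with 40 uM arachidonic acid for 30 min. Hydroperoxide was detected with ferrous iron/xylenol orange.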
HPGD inh: inhibitors of human 15-hydroxyprostaglandin dehydrogenase (HPGD); Potency, µM, usual class: inhibitors; AID 894; purified HPGD, NADH fluorescence kinetic, PGE2 substrate; 150,000 tested, 4.3% active; active = well fitted inhibition curve with a large enough effect, not every such curve was filed as active; inconclusive = small, poorly fitted or top-dose-only effect, or another doubt; inactive = no such curve, though single readings can be large or run the other way
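NADH formation kinetics: reaction with 30 uM PGE2 and 1 mM NAD+ (final), 20 nM enzyme, Tris-HCl pH 8 with Tween 20, after 15 min compound preincubation at room temperature. Fluorescence change, last versus first of five reads.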
PNC assembly inh: inhibitors of perinucleolar compartment assembly | PC3M PTB-GFP, PNC prevalence imaging, 16 h; stronger effect = lower value | AID 2417 | activity change (PNC), negative = inhibition, % at 10 µM | 140,000 tested, 3.1% active;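 active = readout at or below -70, meaning at least 70% loss of cells showing the perinucleolar compartment, a nuclear body marking cancer cells; inconclusive = readout between -30 and a set limit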
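PC3M cells stably expressing PTB-GFP, 750–1000 cells/well, treated 16 h at 37 °C with compound (23 nl of library stock), in duplicate. After paraformaldehyde fixation and Hoechst stain, imaged at 20x; PNC prevalence scored by image analysis.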
ALDH1A1 block: ALDH1A1 (human) enzyme inhibition; Purified ALDH1A1, NADH fluorescence, propionaldehyde substrate; 220,000 tested, 7.3% active; P00352; AID 1030; Potency, µM (top dose mostly 75.3 µM), usual class: inhibitors; active = well fitted inhibition curve with a large enough effect, not every such curve was filed as active; inconclusive = small, poorly fitted or top-dose-only effect, or another doubt; inactive = no such curve, though single readings can be large or run the other way
IMPase Li inh: membrane-permeable IMPase blocker, potentiated with lithium; CHO-M1 cells, IP1 TR-FRET (IP-One), carbachol + lithium; Potency, µM (titrated, usually from 59.4 µM), hits mostly inhibitors; 210,000 tested, 0.35% active; AID 1457;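 note: IP1 builds up when IMPase is blocked and the TR-FRET signal falls; nearly all actives have a fitted effect of over 50% in size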
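Lithium-sensitised IP1 accumulation assay; M1-expressing CHO cells treated 30 min at 37C with compound. Competitive antibody detection by time-resolved FRET followed a 10 min room-temperature lysis step.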
Hits are given with their value; 0 = inactive; ? = inconclusive; - = no result shown; [ ] = remark or other dose. Unless noted, calls come from the whole dose curve; as a rule, active = well fitted curve in the direction sought with a large enough effect; inconclusive = small, poorly fitted or top-dose-only effect, or another doubt; inactive = no such curve, though single readings can be large; an effect the other way counts as inactive or inconclusive.

SMILES	IMPase inh	ALOX12 inhib	HPGD inh	PNC assembly inh	ALDH1A1 block	IMPase Li inh
CSc1nc(-c2ccc(C)cc2)nc(C(Cl)Cl)n1	0	0	0	-106	0	0
OCC1=CC[N+]2(Cc3ccccc3)CCC(O)[C@@H]12 (some centres undefined)	-	-	0	-	0	0
Cc1ccc(NC(=O)C2CCN(S(=O)(=O)c3c(C)noc3/C=C/c3ccco3)CC2)nc1	-	0	0	?	?	0
COc1ccc2[nH]cc(CCNc3ncncc3-c3cccc(NS(C)(=O)=O)c3)c2c1	-	-	-	-	0	0
COc1ccc2c3c(ccc2c1)N[C@H](C(=O)O)CC3	-	0[11.4 µM]	?	-	?	0
CC1(C)CC(=O)C2=C(C1)OC1=C(C(=O)CC(C)(C)C1)C2c1ccc(O)cc1O	0	?	3.2µM	0	0.89µM	0
COC(=O)[C@@]1(Cc2ccccc2-c2ccco2)C=C[C@H](C)[C@@H](c2ccccc2)N1C(=O)C(F)(F)F	-	-	0	-	0	0
CCCn1c(C)nc2c(NCCCN(C)C)nc(C)nc21	-	0	0	-	0	0
CCOP(=O)(c1ccccc1)c1nc(-c2ccc(F)cc2)oc1N1CCCCC1 (centres undefined)	0	0	0	-87.4	0	0
CCOC(=O)N1CCC(N2CCN(S(=O)(=O)c3ccc(NC(C)=O)cc3)CC2)CC1	0	0	0	?	?	0
Cc1nc(SCC(=O)NNC(=O)c2cccs2)[nH]c(=O)c1C	-	-	-	-	0	0
CSc1nc(N)nc(SC2C=CCCC2)c1C#N (centres undefined)	0	0	0	0	12.6µM	0
C=CCN1CCc2c(cc(O)c(O)c2Cl)C(c2cccc(C)c2)C1 (centres undefined)	-	0	0	-	0	0
Cc1c(Cl)cccc1NC(=S)NCCC(c1ccccc1)c1ccccc1	-	7.9µM	0	?	?	0
CCOC(=O)OCC1OC(c2ccc(C(C)=O)cc2)C=CC1OC(=O)OCC (centres undefined)	-	-	-	-	0[13.5 µM]	-
COC(=O)CSc1nccc(C)n1	-	-	-	-	0	-
Cc1ccc2c(nc3s/c(=C/c4cccs4)c(=O)n32)c1C	0	0	28.2µM	0	14.1µM	0
Cn1c(Cl)cnc1C1CC(=O)c2cc(Cl)ccc2O1 (centres undefined)	0	0	?	-112	18µM	0
CCOC(=O)c1c(C)[nH]c(C(=O)C(C)Cl)c1C (centres undefined)	-	-	-	-	22µM	0
O=C(c1cccc(NS(=O)(=O)c2ccc(F)c(F)c2)c1)N1CCN(Cc2ccccc2)CC1	-	0	0	?	?	0
CC(C)(C)OC(=O)NCCCCC1=CC2=CC(=O)C(C)(OC(=O)C3CCCC3)C(=O)C2=CO1 (centres undefined)	-	0	0	-	0	0
Cc1ccc(C(=O)O/N=C2\CCS(=O)(=O)c3sccc32)cc1	0	0	0	?	?	0
Fc1cccc(-c2csc(-c3ccno3)n2)c1	-	-	-	-	22µM	-
CC/C(=N/O)c1cnnc(SC)n1	-	0	0	0	0	0
Cc1ccc(N2C(=N)/C(=C3/Nc4ccccc4S3)C(c3ccccc3)C2=O)cc1 (centres undefined)	0	0	-	?	9.5µM	-
SMILES	IMPase inh	ALOX12 inhib	HPGD inh	PNC assembly inh	ALDH1A1 block	IMPase Li inh
CC1=C(/C=C/C(C)=C/C=C/C(C)=C/C=C/C=C(C)/C=C/C=C(C)/C=C/C2=C(C)C(=O)C(O)CC2(C)C)C(C)(C)CC(O)C1=O (centres undefined)	-	0	0	-	0	0
Cc1cccc(NC(=O)CSc2nnc(NC(=O)CN3CCCCC3)s2)c1	-	0	0	0	0	0
O=C(Nc1nnc(-c2ccco2)o1)c1cccc(N2C(=O)CCC2=O)c1	-	-	-	-	28µM	0
N#CC1=C(N)SC(N)=C(C#N)C1c1ccc([N+](=O)[O-])cc1	0	?	?	0	10µM	0
COc1ccc(N2C(S)=C(C#N)C(=O)NC2c2ccc(OC)c(OC)c2)cc1 (centres undefined)	-	-	-	-	?	0
CCc1cc2c(c(CC)n1)CCC(=O)N2Cc1ccc(-c2ccccc2-c2nn[nH]n2)cc1	0	0	0	-	0	0
Cc1cc(C(=O)N[C@@H](c2ccccc2)[C@]2(C)C[C@H]2[C@@H](C)C(=O)Nc2ccc3ccccc3c2)no1	-	0	0	0	0	0
COc1ccc(C2NC(=O)C(C#N)=C(S)N2c2ccc(C)cc2)cc1OC (centres undefined)	-	-	-	-	18µM	0
O=C(COc1cccc(NC(=O)c2cccc([N+](=O)[O-])c2)c1)c1ccc(F)cc1	0	0	0	?	0	0
CCC(c1nnnn1Cc1ccccc1)N(Cc1ccco1)Cc1cc2cc(OC)ccc2[nH]c1=O (centres undefined)	0	0	0	0	?	0
CCOC(=O)c1c(C)[nH]c(C(=O)/C(C#N)=C/c2ccc(OCC)cc2)c1C	-	0	0	?	3.2µM	0
Nc1nc2c(nc(Br)n2C2O[C@H]3COP(=O)(O)O[C@@H]3C2O)c(=O)[nH]1 (some centres undefined)	-	-	0	-	0	0
CCOC(=O)c1c(NC(=O)CCCOc2ccc(C(C)(C)C)cc2)sc2c1CCC2	0	-	-	-	-	-
O=S(=O)(c1cnc(Cl)c(Br)c1)N1CCCCCC1	-	0	0	0	8.91µM	0
Cc1ccc(S(=O)(=O)Nc2nc3ccc(S(=O)(=O)N4CCCC4)cc3s2)cc1	0	0	13µM	0	0.16µM	0
C[C@H]1Cc2c(COc3ccccc3)nc3c(c2CO1)CN(C(=O)NCCc1c[nH]c2ccccc12)CC3	-	0[11.4 µM]	0	-	0[13.5 µM]	0
COc1cccc(/C=C/C(=O)c2ccc(C)c([N+](=O)[O-])c2)c1	-	0	0	0	7.08µM	0
C/C(=N/NC(=O)c1cccnc1)C1=C(O)CC(C)(C)CC1=O	-	-	-	-	0	0
COCCCn1c(=N)c(C(=O)NC2CCCCC2)cc2c(=O)n3cc(C)ccc3nc21	0	-	-	-	-	-
